The values below come from PubChem BioAssay AID463173 (ICCB-Longwood Screening Facility, Harvard Medical School, 2010).

Out of some 52,000 compounds screened, about 4,300 (8.3%) were called active. The full list was thinned out, with actives kept by preference. Values without a mark were called inactive. Rule as the data show it: active = survival mostly below about 52% (no sharp cut-off); inactive = mostly above about 56%.

This test relates to DeltatarO mutant. The test is described as follows: growth inhibition of S. aureus wild type versus tarO mutant, primary screen, teichoic acid synthesis inhibitors, RN4220, OD600 (AID 463173). To be noted: OD600, 18 h, hits give low values, screened at 18.75 µg/mL (by protocol).
Take `CN1CCc2nc3sc(C(=O)c4ccc(F)cc4)c(N)c3cc2C1`: the survival was 71%.

On to `Cc1nn2c(=O)cc(COC(=O)c3ccc(NC(=O)COc4ccc(C)c(C)c4)cc3)nc2s1`, for which the survival is 116%.

For the molecule `O=C(Nc1ccccc1C(F)(F)F)n1ncc2cc(Cl)ccc21`, the survival is 104%.

For the molecule `CC(Oc1ccccc1F)C(=O)N1CCC(c2nc3ccccc3o2)CC1` (stereo not drawn), the survival was -1% (active).

In the case of `COc1cc(C(=O)Nc2ccc(NC(=O)c3ccc(C(C)(C)C)cc3)cc2)cc(OC)c1OC`, the survival was 132%.

As for `CC(C)(C)c1ccc(C(=O)NCC(=O)OCc2cc(=O)n3nc(C4CC4)sc3n2)cc1`, the survival is 85%.

Take `CC1=C(c2ccc(C(C)C)cc2)S(=O)(=O)N=C1N1CCC(C(=O)NCc2ccccc2)CC1`: the survival was -1% (active).

For the molecule `CCc1ccc(-n2c(=O)c3cccnc3n2CC(=O)NCc2ccc(F)cc2)cc1`, the survival was 94%.

For `COc1ccc(-c2noc(-c3ccc(N4CCN(C)CC4)c([N+](=O)[O-])c3)n2)cc1OC`, the survival was 50%.

`CNS(=O)(=O)c1cn(CC(=O)Nc2ccc(C)cc2C)cc1S(=O)(=O)NC`: the survival was 117%.

As to `Cc1cc(=O)[nH]c(Nc2nc3ccccc3[nH]2)n1`, the survival is 71%.

Turning to `Cc1cc(C)c2nc(N(Cc3cccnc3)C(=O)CCS(=O)(=O)c3ccccc3)sc2c1`, the survival was 83%.

With `CCC1CCCCN1C(=O)CSc1nc(-c2ccc(OC)c(OC)c2)cc(C(F)(F)F)n1` (stereo not drawn), the survival was -3% (active).

In the case of `COCCN(Cc1cc2cc3c(cc2nc1Cl)OCO3)C(=O)Nc1ccccc1OC`, the survival is 92%.

For the molecule `COc1cc(OC)c(NC(=O)N2CCSc3ccccc32)cc1Cl`, the survival was 74%.

As to `CCC(=O)N1CCc2cc(Br)cc(S(=O)(=O)CCC(=O)N3CCN(c4cccc(C)c4)C(C)C3)c21` (stereo not drawn), the survival was 65%.

For `Cc1oc(-c2cccc(Cl)c2)nc1CSc1nncn2c1cc1occc12`, the survival is 103%.

On to `CCCCN(CCCC)S(=O)(=O)c1ccc2oc(C(=O)NCc3ccccc3)c(C)c2c1`, for which the survival is 99%.

As to `Cc1cccc(OCc2nnc(SCC(=O)N3c4ccccc4CCc4ccccc43)o2)c1`, the survival was 99%.

For the molecule `CCc1ccc(C2c3c(-c4ccccc4O)n[nH]c3C(=O)N2Cc2ccncc2)cc1` (stereo not drawn), the survival is 22% (active).

Take `Cc1cc(C)c(NC(=O)CN2C(=O)C3(SCC(=O)N3c3ccc(F)cc3)c3ccccc32)c(C)c1` (stereo not drawn): the survival is 74%.

Turning to `CCCCN(CC)CCNC(=O)Cn1cc2c(n1)-c1c(oc(C(=O)N3CCCC3)c1C)CC2`, the survival was 85%.

For the molecule `O=C1CC(c2ccccc2)Sc2ccccc2N1Cc1ccccc1F` (stereo not drawn), the survival was 96%.

As to `COc1cccc2cc(-c3nc(-c4ccc(Cl)cc4)cs3)c(=O)oc12`, the survival is 83%.

Turning to `Cc1ccc(NC(=O)CSc2nc3nc(C)c(Cc4ccccc4)c(C)n3n2)cc1`, the survival is 60%.

With `O=C(NCc1ccccc1)C1CCN(c2ncnc3c2nc2n3CCCCC2)CC1`, the survival is 84%.

Take `O=C(NC1CCCC1)C1CCCN(S(=O)(=O)c2ccc(-n3cnnn3)cc2)C1` (stereo not drawn): the survival is 72%.

Consider `CC(=O)N1c2c(cc(Br)cc2S(=O)(=O)Nc2ccccc2C)CC1C` (stereo not drawn), for which the survival is 68%.

As to `Cc1cccc(C(=O)Nc2ccc(-c3nc4cc(C(C)C)ccc4o3)cc2)c1`, the survival is 34% (active).

Turning to `Cn1c(=O)c2c(nc(SCC(=O)Nc3ccccc3F)n2Cc2ccccc2F)n(C)c1=O`, the survival is 65%.

`Cn1cnc(S(=O)(=O)N2CCCC(C(=O)Nc3ccc(OC(F)(F)F)cc3)C2)c1` (stereo not drawn): the survival was 25% (active).

For `CCOC(=O)c1cc2oc(C)cc2n1CC(=O)N(C)C1CCCCC1`, the survival is 92%.

For the molecule `CC(Nc1ccc(-c2nc(-c3ccco3)no2)cc1[N+](=O)[O-])c1ccccc1` (stereo not drawn), the survival is 100%.

Take `CCOc1cccc(C2c3c(-c4cc(C)ccc4O)n[nH]c3C(=O)N2Cc2ccco2)c1` (stereo not drawn): the survival was 8% (active).

For `Cc1csc2nc(COC(=O)c3ccc(NC(=O)C(C)Oc4ccccc4)cc3)cc(=O)n12` (stereo not drawn), the survival was 134%.

For `COc1ccc(N(Cc2ccccc2)C(=O)c2nc(S(C)(=O)=O)ncc2Cl)cc1`, the survival was 51%.

Regarding `O=C(c1cnc2cc(-c3ccccc3)nn2c1)c1cc([N+](=O)[O-])ccc1O`, the survival was 9% (active).

Consider `O=C(COCc1cc(-c2cccs2)on1)NCc1cccc(Cl)c1`, for which the survival was 117%.

Turning to `O=C(Nc1nnc(S(=O)(=O)N2CCOCC2)s1)c1cccc(F)c1`, the survival was 80%.

Take `O=C(CCS(=O)(=O)c1cccc2nonc12)Nc1cccc(F)c1`: the survival is 67%.

For `CCOc1ccc(CCNC(=O)CCn2c(=O)c3cccn3c3ccc(F)cc32)cc1`, the survival was 50%.

Turning to `CCSc1nc2ccc(N)cc2s1`, the survival is 108%.

Regarding `CCCCCc1nn2cc(-c3ccccc3)nc2s1`, the survival is 105%.

Regarding `COc1ccc(C)cc1NC(=O)c1ccc(NS(=O)(=O)c2c(C)noc2C)cc1`, the survival was 83%.

Turning to `Cc1cc(C(F)(F)F)n2nc(-c3ccc(Br)cc3)cc2n1`, the survival is 66%.

Regarding `CC(C)c1ccc(NS(=O)(=O)c2ccc3[nH]cc(C(=O)NC4CCCC4)c(=O)c3c2)cc1`, the survival was 4% (active).

For `CC(C)Nc1ccc(-c2nc(-c3ccccn3)no2)cc1[N+](=O)[O-]`, the survival is 38% (active).

As to `Cc1ccc(NC(=O)N2CCN(c3nnc(C)c4c(C)n(-c5ccccc5)nc34)CC2)cc1Cl`, the survival is 94%.

With `CCOc1cc(-c2ccc(OC(=O)c3ccc(OC)cc3)c(OC)c2)cc(=O)c2c(C)oc(C)c12`, the survival was 41% (active).

Take `N#Cc1ccc(CSc2nnc(-c3ccc(Br)cc3)o2)cc1`: the survival was 87%.

`COc1ccc2oc(=O)c(-c3nc(-c4cccs4)no3)cc2c1`: the survival was 73%.

On to `Cc1cccc(C)c1OCc1nc2c3cnn(-c4ccccc4F)c3ncn2n1`, for which the survival is 109%.

`CC(C)(C)OC(=O)N1CCC(c2c(C(=O)N3CCOCC3)cnn2-c2ccccc2Cl)CC1`: the survival is 78%.

As for `Cc1cccc(N2CCN(C(=O)Cc3c(C(=O)O)c(C)cn3C)CC2)c1C`, the survival is 96%.

On to `Cc1ccc(OCc2nc(-c3ccc(C(=O)N4CCN(c5cc(Cl)ccc5C)CC4)cc3)oc2C)cc1`, for which the survival is 76%.

With `Cc1cccc(C)c1Nc1c(-c2ccccn2)nc2c(C)cccn12`, the survival was 51%.

Consider `Cc1ccc(S(=O)(=O)NCc2nc3cccnc3n2Cc2ccccc2Cl)c(C)c1`, for which the survival was 89%.

For the molecule `CCOc1ccc(-n2nc(CO)c(C(=O)NCC(C)O)n2)cc1` (stereo not drawn), the survival is 39% (active).

As for `Cc1c(CNC2CCCCC2)c(C(=O)O)c(C)n1Cc1ccc(F)cc1`, the survival is 85%.

On to `COC(=O)CC1=C(C(=O)OC)C(c2ccc(C(=O)OC)cc2)C(C#N)=C(N)O1` (stereo not drawn), for which the survival was 77%.

For `COc1ccc(N2CC(NC(=O)c3ccc(OC(C)C)cc3)CC2=O)cc1` (stereo not drawn), the survival was 0% (active).

Turning to `O=C1OC(Nc2ccc3ncccc3c2)c2ccccc21` (stereo not drawn), the survival was 30% (active).

As to `CC(=O)Nc1nonc1-c1nnc(SCC(=O)Nc2ccc(C)c(Cl)c2)n1-c1ccccc1`, the survival was 49%.

`O=C(Nc1ccc(-c2nc3cc(Cl)ccc3o2)cc1)c1cc2ccccc2o1`: the survival is 52%.

For the molecule `CCOC(=O)c1ccc2c(c1)N(CC(=O)Nc1ccc(C)cc1C)C(=O)c1ccccc1S2`, the survival was 112%.

With `CCC(c1nnnn1Cc1ccccc1)N1CCN(c2cccc(Cl)c2)CC1` (stereo not drawn), the survival was 89%.

Regarding `Cc1cccc(CSc2nc3c(c(=O)[nH]2)C(c2cccc(O)c2)CC(=O)N3)c1` (stereo not drawn), the survival was 110%.

In the case of `Cc1cc(S(=O)(=O)NCC(c2ccco2)S(=O)(=O)c2cccs2)ccc1F` (stereo not drawn), the survival is 101%.

On to `Cc1ccc(NC(=O)c2ccc(NC(=O)N3CCSc4ncccc43)cc2)c(C)c1`, for which the survival was 86%.

In the case of `Cc1cccn2c(=O)c3cc(C#N)c(=O)n(-c4nnc(SCc5ccc(Cl)cc5)s4)c3nc12`, the survival was 81%.

On to `Cc1ccc(CN(C(=O)COc2cccc([N+](=O)[O-])c2)c2ccccn2)o1`, for which the survival was 62%.

Consider `O=C(CN1C(=O)CSc2ccc(S(=O)(=O)N3CCCC3)cc21)NCc1ccccc1Cl`, for which the survival was 87%.

`CCOC(=O)c1ccn(-c2nc(-c3cccc(OC)c3)cc(C(F)(F)F)n2)n1`: the survival was 18% (active).

For the molecule `CNC(=O)c1ccc(CSc2nc3cccnc3n2Cc2cccc(F)c2)cc1`, the survival was 118%.

As to `Cc1ccc(Sc2c(C)nn(C(C)(C)C)c2OC(=O)CC(C)C)cc1`, the survival was -9% (active).

Consider `CC(=O)N1CCc2cc(Br)cc(S(=O)(=O)CCC(=O)N3CCN(c4cccc(C)c4C)CC3)c21`, for which the survival is 45% (active).

Regarding `CCOC(=O)c1cc(C)n(CC2CCC(C(=O)Nc3ccccc3OC)CC2)c1C` (stereo not drawn), the survival is 107%.

For `Cc1ccc(-c2c(C(=O)NCCc3ccccc3)oc(=O)c3ccccc23)cc1`, the survival is 91%.

As for `CC(C)NC(=O)c1ccc(CSc2nc3ccncc3n2Cc2cccc(F)c2)cc1`, the survival is 77%.

`COc1cccc(NC(=O)N(Cc2cn(C)c3ccccc23)C2CCCCC2)c1`: the survival was -12% (active).

As to `COc1ccccc1CNC(=O)Cn1c(=O)oc2cc(S(=O)(=O)N3CCC(C)CC3)ccc21`, the survival is 143%.

Consider `O=C(NCc1ccccc1Br)C1CCCN(C(=O)N2CCOc3ccccc32)C1` (stereo not drawn), for which the survival is 73%.

In the case of `CSc1ncc(C(=O)NCc2cccc(C)c2)c(-c2ccccc2)n1`, the survival was 55%.

Regarding `Cc1ccccc1OCCn1cc(C(=O)C2CCCCC2)c2ccccc21`, the survival was 144%.

With `Brc1ccccc1-n1ncc2c1ncn1nc(Cc3ccccc3)nc21`, the survival is 74%.

Consider `CCc1ccc(S(=O)(=O)N(C(C)=O)c2ccc3oc4c(c3c2)CCCC4)cc1`, for which the survival is 146%.

For `COc1cccc(CNC(=O)C2CCCN(S(=O)(=O)c3cn(C)cn3)C2)c1` (stereo not drawn), the survival is 75%.

As to `Cc1cc(C)cc(NC(=O)N2CCC(NC(=O)C3CCCCC3)CC2)c1`, the survival was 92%.
